Among the data in PubChem BioAssay (EPA / NIEHS) are outcome and AC50 values, retold here.

“And” between values parts separate entries of the source, which are not always exact repeats. Equal entries are not always repeated. Results filed as inconclusive are left out. Some compounds were tested as several samples or in several runs, with calls that do not always agree. The source made the active and inactive calls. How the source made its calls, unless noted: active means hit-call score of the fitted dose curve at least 0.9, where 1 is the maximum; inactive means score below 0.9.

Test [1] addresses Paired box protein Pax-6 (Homo sapiens) (UniProt P26367). Briefly: ATG_Pax6_CIS: Attagene CIS-FACTORIAL HepG2 Assay for human Paired Box 6 (PAX6) (AID 2282956). The settings on record: HepG2 CIS-FACTORIAL PAX6 reporter transcription, RNA readout; actives raise or lower the signal. The method in brief:
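HepG2 cells transiently transfected with multiplexed cis-promoter reporter units (endogenous TF activity) were dosed for 24 h. Reporter mRNA was quantified by RT-PCR, 6-FAM labeling, HpaI digestion and capillary electrophoresis; bidirectional fitting versus DMSO baseline.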

Test [2] can be described thus: ATG_PXRE_CIS: Attagene CIS-FACTORIAL HepG2 Assay for human Pregnane X Receptor Element (PXRE) (AID 2282957). The settings on record: HepG2 Attagene CIS-FACTORIAL PXRE reporter, mRNA; actives raise or lower the signal. Put shortly: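 Cells: HepG2, transiently transfected reporter units under cis promoter control. Exposure: 24 h. Detection: reporter mRNA via RT-PCR/CE fluorescence; bidirectional fitting, DMSO-referenced.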

The nature of test [3]: ATG_PPRE_CIS: Attagene CIS-FACTORIAL HepG2 Assay for human Peroxisome Proliferator-activated Response Element (PPRE) (AID 2282958). The settings on record: HepG2 PPRE cis-element reporter, Attagene transcription factor profiling; actives raise or lower the signal. Put shortly:
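Transcript-level reporter induction in transfected HepG2 cells after 24 h chemical exposure, quantified by fluorescence from RT-PCR products separated by capillary electrophoresis.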

Test [4] can be described thus: ATG_RORE_CIS: Attagene CIS-FACTORIAL HepG2 Assay for human RAR-related Orphan Receptor Element (RORE) (AID 2282959). The conditions noted are these: HepG2 Attagene cis-factorial RORE reporter, mRNA; actives raise or lower the signal. The method in brief: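 Multiplexed reporter assay measuring mRNA induction from a cis promoter element in transiently transfected HepG2 cells after 24 h treatment. Detection via RT-PCR and capillary electrophoresis fluorescence; DMSO serves as baseline.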

Test [5] can be described thus: ATG_Sox_CIS: Attagene CIS-FACTORIAL HepG2 Assay for human SRY-box transcription factor (SOX) (AID 2282960). The settings on record: HepG2 Attagene cis-factorial SOX reporter, mRNA; actives raise or lower the signal. Put shortly: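 Cells were transfected with reporter constructs under cis-regulatory promoters, then exposed to chemicals for 24 h. Reporter transcripts were quantified by fluorescence after RT-PCR and capillary electrophoresis; activity was fitted in both directions against DMSO.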

Test [6] has as its target Transcription factor Sp1 (Homo sapiens) (UniProt P08047). The test can be described thus: ATG_Sp1_CIS: Attagene CIS-FACTORIAL HepG2 Assay for human Specificity Protein 1 (Sp1) (AID 2282961). The settings on record: HepG2 Sp1 cis-reporter transcription, actives raise or lower the signal. The method in brief:
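Measures mRNA induction of an Sp1-linked reporter in HepG2 cells 24 h post-dosing. Multiplexed reporters read by RT-PCR and capillary electrophoresis; DMSO serves as negative control and baseline.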

Test [7] can be described thus: ATG_SREBP_CIS: Attagene CIS-FACTORIAL HepG2 Assay for human Sterol Regulatory Element Binding (SREBP) (AID 2282962). The settings on record: HepG2 Attagene cis-factorial SREBP reporter, mRNA; actives raise or lower the signal. Put shortly: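 HepG2 cells transiently transfected with multiplexed cis-element reporter units report endogenous transcription factor activity. After 24 h of chemical exposure, reporter mRNA was quantified by RT-PCR, 6-FAM labelling, HpaI digestion and capillary electrophoresis; bidirectional fits used DMSO as baseline.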

Test [8] deals with Signal transducer and activator of transcription 3 (Homo sapiens) (UniProt P40763). Briefly: ATG_STAT3_CIS: Attagene CIS-FACTORIAL HepG2 Assay for human Signal Transducer and Activator of Transcription 3 (STAT3) (AID 2282963). The conditions noted are these: HepG2, Attagene cis-factorial STAT3 reporter transcription; actives raise or lower the signal. Put shortly:
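HepG2 cells transiently transfected with cis-element-driven multiple reporter transcription units; after 24 h chemical exposure, reporter mRNA measured by RT-PCR, 6-FAM primer-extension labelling, HpaI digestion and capillary electrophoresis. Bidirectional fitting versus DMSO baseline.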

A short description of test [9]: ATG_TA_CIS: Attagene CIS-FACTORIAL HepG2 Assay for human TA Basal Promoter (AID 2282964). The conditions noted are these: HepG2 Attagene CIS-factorial TA basal promoter reporter; actives raise or lower the signal. Put shortly: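 Background-control readout: TA basal promoter reporter mRNA, fitted in both directions relative to DMSO. Measured by RT-PCR and capillary electrophoresis 24 hours after treating HepG2 human liver cells transiently carrying multiplexed cis-regulated reporter constructs.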

Test [10] in a line: ATG_TAL_CIS: Attagene CIS-FACTORIAL HepG2 Assay for human TAL Basal Promoter (AID 2282966).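 Further: background control endpoint measuring basal TAL promoter reporter mRNA not a specific factor.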 The conditions noted are these: HepG2 Attagene cis-factorial TAL promoter reporter; actives raise or lower the signal. The method in brief:
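RT-PCR plus capillary electrophoresis quantifies reporter mRNA induction in transiently transfected HepG2 cells after 24 h chemical treatment. DMSO serves as negative control and baseline for bidirectional fitting.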

Test [11] in a line: ATG_TGFb_CIS: Attagene CIS-FACTORIAL HepG2 Assay for human Transforming Growth Factor (TGF) (AID 2282967). The settings on record: HepG2 Attagene CIS TGFb reporter, mRNA transcription; actives raise or lower the signal. The method in brief: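 Endogenous TGFB1-linked transcription factor activity read as reporter mRNA via RT-PCR and capillary electrophoresis, 24 h after dosing transiently transfected HepG2 cells. Gain or loss of signal fitted relative to DMSO.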

The nature of test [12]: ATG_VDRE_CIS: Attagene CIS-FACTORIAL HepG2 Assay for human Vitamin D Receptor Element (VDRE) (AID 2282968). The conditions noted are these: HepG2 VDRE cis-reporter transcription, actives raise or lower the signal. The method in brief:
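HepG2 cells transiently transfected with cis-element reporter units, dosed 24 h; reporter mRNA measured by RT-PCR, 6-FAM labeling, HpaI digestion and capillary electrophoresis. Activity fitted bidirectionally against DMSO baseline.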

In test [13] the target is X-box-binding protein 1 (Homo sapiens) (UniProt P17861). Briefly: ATG_Xbp1_CIS: Attagene CIS-FACTORIAL HepG2 Assay for human X-box Binding Protein 1 (XBP1) (AID 2282972). The conditions noted are these: HepG2 XBP1 cis-element reporter, Attagene multiplex; actives raise or lower the signal. The method in brief: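 HepG2 cells transiently transfected with cis-regulated multiple reporter transcription units; endogenous transcription factor activity measured 24 hours after chemical dosing. Reporter mRNA quantified by RT-PCR, 6-FAM primer extension, HpaI digestion and capillary electrophoresis; bidirectional fitting versus DMSO.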
Chain of X-box-binding protein 1 (Homo sapiens) (P17861 whole entry, looked up): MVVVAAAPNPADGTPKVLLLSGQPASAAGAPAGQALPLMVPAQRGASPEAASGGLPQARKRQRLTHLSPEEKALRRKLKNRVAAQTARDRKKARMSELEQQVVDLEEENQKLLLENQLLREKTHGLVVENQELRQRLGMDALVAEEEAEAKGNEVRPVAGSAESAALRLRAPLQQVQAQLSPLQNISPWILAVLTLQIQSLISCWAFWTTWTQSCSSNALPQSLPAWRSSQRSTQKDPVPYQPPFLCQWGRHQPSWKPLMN

The nature of test [14]: ATG_M_19_TRANS: Attagene TRANS-FACTORIAL HepG2 Assay for M19 Transcription Factor (Internal Marker) (AID 2282974; active means hit-call score of the fitted dose curve at least 0.9, where 1 is the maximum). The settings on record: HepG2 Attagene TRANS-FACTORIAL M19 internal marker reporter. The method in brief: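 After transfection of HepG2 with GAL4-UAS-driven reporter constructs, cells are dosed for 24 h. Total RNA is reverse-transcribed, reporter sequences PCR-amplified and labelled, then HpaI-digested and sized by capillary electrophoresis.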

Test [15] concerns the target Estrogen-related receptor gamma (Homo sapiens) (UniProt P62508). Briefly: ATG_ERRg_TRANS: Attagene TRANS-FACTORIAL HepG2 Assay for human Estrogen-Related Receptor gamma (ERRg) (AID 2282977; active means hit-call score of the fitted dose curve at least 0.9, where 1 is the maximum;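 further: hits increase reporter signal over DMSO so potencies reflect activators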). The conditions noted are these: HepG2 Attagene TRANS reporter, ERRg transactivation. The method in brief:
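Transient HepG2 transfectants, 24 h compound exposure, GAL4-UAS reporter mRNA by RT-PCR/6-FAM labelling/capillary electrophoresis; positive direction vs DMSO.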

The target in test [16] is Nuclear receptor subfamily 1 group I member 3 (Homo sapiens) (UniProt Q14994). Briefly: ATG_CAR_TRANS: Attagene TRANS-FACTORIAL HepG2 Assay for human Constitutive Androstane Receptor (CAR) (AID 2282969; active means hit-call score of the fitted dose curve at least 0.9, where 1 is the maximum;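 further: activators raise reporter mRNA above DMSO so AC50 marks induction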). The settings on record: HepG2 Attagene TRANS-FACTORIAL CAR reporter. Put shortly:
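HepG2 cells transiently transfected with multiplexed GAL4-UAS reporter units expressing chimeric NR-Gal4 proteins; compound exposure 24 h. Reporter mRNA measured by RT-PCR, 6-FAM labelling, HpaI digestion and capillary electrophoresis; gain-of-signal fitted against DMSO baseline.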

The target of test [17] is Estrogen receptor (Homo sapiens) (UniProt P03372). The test can be described thus: ATG_ERa_TRANS: Attagene TRANS-FACTORIAL HepG2 Assay for human Estrogen Receptor alpha (ERa) (AID 2282970; active means hit-call score of the fitted dose curve at least 0.9, where 1 is the maximum). The conditions noted are these: HepG2 Attagene TRANS ERa GAL4 reporter, mRNA. The method in brief: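 Cells: HepG2, transiently transfected. Construct: GAL4-UAS reporter units regulated by exogenous NR-Gal4 chimeras. Time: 24 h. Detection: reporter mRNA by RT-PCR, capillary electrophoresis, fluorescence. Baseline: DMSO, upward fitting.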
Chain of Estrogen receptor (Homo sapiens) (P03372 whole entry, looked up, the tested form may be a part): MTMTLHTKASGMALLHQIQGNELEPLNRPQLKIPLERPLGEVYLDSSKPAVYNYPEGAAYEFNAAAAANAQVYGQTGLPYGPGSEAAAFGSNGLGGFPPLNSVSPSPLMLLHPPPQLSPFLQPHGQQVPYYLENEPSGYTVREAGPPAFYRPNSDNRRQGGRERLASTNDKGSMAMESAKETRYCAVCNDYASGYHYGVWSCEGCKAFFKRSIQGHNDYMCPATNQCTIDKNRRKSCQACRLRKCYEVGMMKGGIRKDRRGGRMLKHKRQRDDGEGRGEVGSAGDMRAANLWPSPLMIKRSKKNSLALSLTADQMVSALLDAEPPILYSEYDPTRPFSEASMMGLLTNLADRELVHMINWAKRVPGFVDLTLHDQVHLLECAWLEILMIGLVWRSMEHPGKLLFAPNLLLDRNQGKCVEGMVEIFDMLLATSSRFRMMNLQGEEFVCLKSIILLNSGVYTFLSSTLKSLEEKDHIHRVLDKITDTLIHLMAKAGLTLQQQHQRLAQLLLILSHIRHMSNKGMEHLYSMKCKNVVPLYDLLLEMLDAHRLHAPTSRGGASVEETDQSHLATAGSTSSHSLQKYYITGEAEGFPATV

A short description of test [18]: ATG_TCF_b_cat_CIS: Attagene CIS-FACTORIAL HepG2 Assay for human T-Cell-Factor with beta-catenin (TCF/b-cat) (AID 2282965). The settings on record: HepG2 TCF/beta-catenin cis-reporter transcription, actives raise or lower the signal. The method in brief: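 HepG2 cells transiently transfected with multiple cis-promoter-regulated reporter transcription units, so endogenous transcription factor activity is measured. Reporter mRNA read 24 hours after dosing by RT-PCR, fluorescent labelling and capillary electrophoresis; bidirectional fitting against DMSO.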

The target of test [19] is Steroid hormone receptor ERR1 (Homo sapiens) (UniProt P11474). The test can be described thus: ATG_ERRa_TRANS: Attagene TRANS-FACTORIAL HepG2 Assay for human Estrogen-Related Receptor alpha (ERRa) (AID 2282971; active means hit-call score of the fitted dose curve at least 0.9, where 1 is the maximum). The conditions noted are these: HepG2 Attagene TRANS reporter, ERRa transactivation. Put shortly:
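Reporter transcripts from ERRa-Gal4 chimera activity measured in transiently transfected human HepG2 cells 24 hours after dosing, using RT-PCR with 6-FAM primer extension, HpaI digestion and capillary electrophoresis; DMSO is baseline.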

Test [20] can be described thus: ATG_GAL4_TRANS: Attagene TRANS-FACTORIAL HepG2 Assay for GAL4 (Internal Marker) (AID 2282976; active means hit-call score of the fitted dose curve at least 0.9, where 1 is the maximum). The settings on record: HepG2 Attagene TRANS GAL4 internal marker reporter. Put shortly: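 In transfected human HepG2 liver cells dosed 24 h, GAL4 reporter mRNA serves as a baseline marker. Detection by RT-PCR with fluorescent capillary electrophoresis, activity fitted upward relative to DMSO.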

Chain of Paired box protein Pax-6 (Homo sapiens) (P26367 whole entry, looked up): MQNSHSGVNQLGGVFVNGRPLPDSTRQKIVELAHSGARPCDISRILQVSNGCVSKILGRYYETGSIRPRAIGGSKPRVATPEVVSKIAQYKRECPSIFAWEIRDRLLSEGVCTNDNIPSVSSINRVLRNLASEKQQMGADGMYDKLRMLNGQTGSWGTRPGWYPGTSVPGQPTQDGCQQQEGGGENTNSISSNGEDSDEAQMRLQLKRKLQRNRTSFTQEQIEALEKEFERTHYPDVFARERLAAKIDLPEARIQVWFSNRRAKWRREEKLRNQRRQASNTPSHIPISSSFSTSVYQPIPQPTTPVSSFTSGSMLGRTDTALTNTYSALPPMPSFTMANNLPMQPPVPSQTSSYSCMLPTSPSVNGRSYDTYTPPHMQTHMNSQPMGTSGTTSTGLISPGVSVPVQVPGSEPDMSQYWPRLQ
Chain of Transcription factor Sp1 (Homo sapiens) (P08047 whole entry, looked up): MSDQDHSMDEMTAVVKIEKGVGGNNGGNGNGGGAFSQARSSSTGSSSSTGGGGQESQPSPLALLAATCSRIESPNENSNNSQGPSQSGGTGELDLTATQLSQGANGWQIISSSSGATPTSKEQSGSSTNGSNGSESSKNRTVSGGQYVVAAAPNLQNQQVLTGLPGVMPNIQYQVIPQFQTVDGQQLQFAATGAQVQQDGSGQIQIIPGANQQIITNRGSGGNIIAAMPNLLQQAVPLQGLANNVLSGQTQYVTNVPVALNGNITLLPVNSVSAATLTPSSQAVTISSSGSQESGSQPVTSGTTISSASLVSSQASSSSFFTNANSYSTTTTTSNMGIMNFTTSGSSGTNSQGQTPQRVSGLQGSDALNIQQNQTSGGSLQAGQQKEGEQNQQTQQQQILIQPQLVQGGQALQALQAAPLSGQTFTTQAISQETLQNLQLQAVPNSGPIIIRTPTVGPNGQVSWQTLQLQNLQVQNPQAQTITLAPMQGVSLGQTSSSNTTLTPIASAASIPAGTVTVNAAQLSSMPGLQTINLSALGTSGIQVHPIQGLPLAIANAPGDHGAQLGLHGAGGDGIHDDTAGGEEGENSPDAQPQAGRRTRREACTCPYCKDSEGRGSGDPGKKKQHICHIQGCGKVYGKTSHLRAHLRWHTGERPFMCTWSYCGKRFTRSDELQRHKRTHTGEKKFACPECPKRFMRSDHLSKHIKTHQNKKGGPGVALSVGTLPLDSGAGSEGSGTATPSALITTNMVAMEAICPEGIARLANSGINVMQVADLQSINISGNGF
Chain of Signal transducer and activator of transcription 3 (Homo sapiens) (P40763 whole entry, looked up): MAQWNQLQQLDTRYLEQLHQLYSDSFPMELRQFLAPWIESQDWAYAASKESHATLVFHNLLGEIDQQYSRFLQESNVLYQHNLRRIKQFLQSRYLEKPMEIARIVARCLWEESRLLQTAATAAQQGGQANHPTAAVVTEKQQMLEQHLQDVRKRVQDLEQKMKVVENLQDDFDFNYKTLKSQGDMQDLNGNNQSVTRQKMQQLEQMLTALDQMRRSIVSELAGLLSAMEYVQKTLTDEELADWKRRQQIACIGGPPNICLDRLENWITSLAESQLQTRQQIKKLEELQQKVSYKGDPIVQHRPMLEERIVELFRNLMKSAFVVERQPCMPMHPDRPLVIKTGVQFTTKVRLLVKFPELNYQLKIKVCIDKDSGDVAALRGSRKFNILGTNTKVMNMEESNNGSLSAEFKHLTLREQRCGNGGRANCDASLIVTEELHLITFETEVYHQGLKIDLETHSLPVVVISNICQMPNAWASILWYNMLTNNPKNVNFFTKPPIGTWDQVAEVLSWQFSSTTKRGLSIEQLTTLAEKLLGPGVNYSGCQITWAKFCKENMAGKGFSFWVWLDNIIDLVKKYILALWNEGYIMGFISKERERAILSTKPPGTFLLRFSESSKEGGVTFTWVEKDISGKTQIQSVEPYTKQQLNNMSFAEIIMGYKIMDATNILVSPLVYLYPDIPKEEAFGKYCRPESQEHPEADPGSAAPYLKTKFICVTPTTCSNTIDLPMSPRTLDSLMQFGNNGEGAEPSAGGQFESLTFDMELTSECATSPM
Chain of Estrogen-related receptor gamma (Homo sapiens) (P62508 whole entry, looked up, the tested form may be a part): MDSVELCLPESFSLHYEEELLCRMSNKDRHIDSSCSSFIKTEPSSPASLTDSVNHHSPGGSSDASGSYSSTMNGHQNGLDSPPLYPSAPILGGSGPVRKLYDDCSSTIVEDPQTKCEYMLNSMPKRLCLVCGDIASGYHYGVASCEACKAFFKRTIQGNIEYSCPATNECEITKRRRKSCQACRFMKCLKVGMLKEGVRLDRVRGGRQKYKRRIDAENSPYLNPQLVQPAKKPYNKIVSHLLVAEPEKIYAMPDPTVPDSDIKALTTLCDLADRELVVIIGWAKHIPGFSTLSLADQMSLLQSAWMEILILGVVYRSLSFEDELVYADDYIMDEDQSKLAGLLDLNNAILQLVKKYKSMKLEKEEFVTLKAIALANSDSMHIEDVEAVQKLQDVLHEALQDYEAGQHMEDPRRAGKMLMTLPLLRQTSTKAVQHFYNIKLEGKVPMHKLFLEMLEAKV
Chain of Nuclear receptor subfamily 1 group I member 3 (Homo sapiens) (Q14994 whole entry, looked up, the tested form may be a part): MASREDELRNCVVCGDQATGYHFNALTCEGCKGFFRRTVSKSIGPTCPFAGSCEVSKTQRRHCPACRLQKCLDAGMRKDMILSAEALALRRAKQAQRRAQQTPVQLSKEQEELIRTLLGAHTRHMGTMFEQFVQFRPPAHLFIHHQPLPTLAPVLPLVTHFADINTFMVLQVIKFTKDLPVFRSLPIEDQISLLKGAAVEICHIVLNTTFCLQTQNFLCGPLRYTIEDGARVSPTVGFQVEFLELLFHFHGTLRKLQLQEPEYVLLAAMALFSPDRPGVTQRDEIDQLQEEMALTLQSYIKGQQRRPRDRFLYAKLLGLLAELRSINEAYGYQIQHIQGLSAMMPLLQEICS
Chain of Steroid hormone receptor ERR1 (Homo sapiens) (P11474 whole entry, looked up, the tested form may be a part): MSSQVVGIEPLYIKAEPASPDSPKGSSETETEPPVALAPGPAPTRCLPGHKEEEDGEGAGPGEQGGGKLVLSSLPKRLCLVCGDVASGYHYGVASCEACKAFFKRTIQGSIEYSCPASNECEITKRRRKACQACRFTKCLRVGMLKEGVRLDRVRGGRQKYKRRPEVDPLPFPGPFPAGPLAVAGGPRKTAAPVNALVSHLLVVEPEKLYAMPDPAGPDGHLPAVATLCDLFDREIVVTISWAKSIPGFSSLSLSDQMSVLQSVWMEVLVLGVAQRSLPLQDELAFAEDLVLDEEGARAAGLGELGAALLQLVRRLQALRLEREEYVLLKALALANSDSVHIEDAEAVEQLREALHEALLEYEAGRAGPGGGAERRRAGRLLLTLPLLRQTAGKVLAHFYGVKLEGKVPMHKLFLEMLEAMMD

`Cc1cc2c(cc1C(F)(F)F)N(C(=O)Nc1ccc(Oc3cccnc3C)nc1)CC2`: the outcome in [1], in [2], in [3], in test [4], in test [5] and in test [6] was inactive. In addition, the compound was called inactive in [7], in [8], in test [9], in test [10], in [11] and in test [12]. Also, the result in test [13], in test [14] and in test [15] was inactive.

In the case of `CCCCCCCCCCCCO`, the outcome in test [1], in test [2], in [3], in test [4], in test [5] and in test [6] was inactive. Also, the outcome in test [7], in test [8], in test [9], in test [10], in test [11] and in test [12] was inactive. Also, the compound was classed as inactive in [16], in test [17], in test [13] and in test [14].

Regarding `O=C(O)Cn1c(=O)n(Cc2ccc(Br)cc2F)c(=O)c2ccc(Cl)cc21`, the compound was classed as inactive in test [1], in test [4], in test [5], in test [6], in test [7] and in [8]. The call in test [9], in test [10], in test [11], in test [16], in test [17] and in [14] was inactive. For the same compound, the AC50 – broadly, the concentration giving half of the maximal activity seen – in [2] is 8.54 µM (active); in [12], 27 µM (active).

In the case of `O=c1[nH]sc2ccccc12`, the compound was classed as inactive in test [1], in test [3], in test [4], in [6], in test [7] and in [8]. Also, the call in test [9], in test [10], in [11], in test [12], in [16] and in test [17] was inactive. Besides, the compound was classed as inactive in test [15]. Also, the AC50 in test [2] was 51.7 µM (active); in [5] it was 42.9 µM (active); in [13] it was 52.9 µM (active).

Take `CC(C)(c1cc(Br)c(O)c(Br)c1)c1cc(Br)c(O)c(Br)c1`: the AC50 in test [1] was 46 µM (active) and 42.9 µM (active); in test [2], 7.93 µM (active) and 8.01 µM (active); in [5] it was 41.4 µM (active) and 43.4 µM (active); in [6], 39.3 µM (active) and 31.9 µM (active); in [7], 31.7 µM (active) and 23 µM (active); in test [9] it was 23.2 µM (active). Moreover, the concentration at half-maximal activity (AC50) in test [18] was 42.6 µM (active) and 22.7 µM (active); in test [10], 43.7 µM (active); in [11], 49 µM (active) and 58 µM (active); in [12], 22.1 µM (active) and 22.6 µM (active); in test [13] it was 45.9 µM (active) and 42.9 µM (active). Besides, the compound was called inactive in [8], in test [9], in test [10], in test [16], in test [19] and in test [20]. Besides, the outcome in test [15] was inactive.
